The list is not random: actives were taken first. Their share in the collection is about 4.4%.
TIM10 inh – growth inhibitors of TIM10 yeast strain; S. cerevisiae TIM10 strain growth, BacTiter-Glo luminescence, 24 h; inhibition, % at 10 µM; hit rate 1.4% among 330,000; AID 463195;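 active = inhibition of 40% or more at the single tested concentration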;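 also: wild-type TIM10 isogenic control strain grown at permissive 25 °C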
tim23-1 inh – tim23-1 yeast growth inhibition; hit rate 1.3% among 330,000; inhibition, % at 20 µM; S. cerevisiae tim23-1 growth, BacTiter-Glo luminescence, 24 h;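 active = growth inhibition of the mutant yeast at or above 50%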;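 also: temperature-sensitive mutant grown at 25 °C; plate controls were DMSO-treated mutant yeast for no effect and medium wells lacking yeast for full effect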
tim10-1 inh – inhibits growth of tim10-1 mutant yeast. S. cerevisiae tim10-1 ts strain growth, BacTiter-Glo, 24 h. inhibition, % at 20 µM. hit rate 2.2% among 330,000. AID 463190;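 active = inhibition of at least 40%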;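 also: mutant grown at 25 °C; 0% = DMSO wells with yeast and 100% = wells holding no yeast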
PfHsp90 yeast 2 – inhibits growth of yeast expressing Plasmodium falciparum Hsp90 | S. cerevisiae expressing PfHsp90, BacTiter-Glo ATP, 48 h; yeast lacking PDR1 and PDR3 efflux regulators | inhibition, % at 9.4 µM | hit rate 0.32% among 310,000;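 active = every replicate shows inhibition above about 80%, whatever the replicate mean, limit read from the data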;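 also: 0% = DMSO neutral controls and 100% = 20 µM radicicol positive controls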
SKKanGAS inh – SKKanGAS growth inhibition; S. pyogenes SKKanGAS, kanamycin growth, BacTiter-Glo, 6 h; inhibition, % at 7.5 µM; hit rate 1.3% among 300,000; AID 1662;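 active = mean replicate score, as percent of positive control median, at least 50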;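 also: strain carries kanamycin resistance gene driven by streptokinase promoter and grows in 40 µg/ml kanamycin; loss of luminescence reflects streptokinase promoter inhibition or plain growth inhibition; 0% = median of DMSO wells and 100% = positive control at its reference dose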
tim23-1 confirm – confirmation of tim23-1 mutant yeast growth inhibitors; shares compounds with tim23-1 inh; S. cerevisiae tim23-1 growth, BacTiter-Glo luminescence, 24 h; inhibition, % at 20 µM; hit rate 83% among 4,400; AID 463218;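 active = inhibition above about 39% in either of two replicate wells at 20 µM, limit read from the data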;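 also: temperature-sensitive tim23-1 mutant grown at 25 °C; 0% = DMSO wells with yeast and 100% = medium wells without yeast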
* hit, by the source's call; nt = no result given.

SMILES | TIM10 inh | tim23-1 inh | tim10-1 inh | PfHsp90 yeast 2 | SKKanGAS inh | tim23-1 confirm
CCOC(=O)c1oc2ccc(CNCCO)c(Cl)c2c1C | 13.3 | -8.0 | -0.5 | 17.3 | -3.7 | nt
Cc1ccc2occ(/C=N/NC(=O)c3ccncc3)c(=O)c2c1 | 3.4 | 51.1* | 10.9 | 0.8 | 1.9 | 50.5*
Cn1c(SCc2ccccc2F)nnc1-c1ccccn1 | 0.4 | 11.7 | 23.0 | 8.4 | -2.4 | nt
COC(=O)c1cccc(-c2ccc(C(c3c(C)[nH][nH]c3=O)c3c(C)[nH][nH]c3=O)o2)c1 | 5.3 | 50.7* | 33.4 | -3.7 | -2.4 | 49.3*
Cc1cc(C)c(NC(=O)CS(=O)CC(=O)N2CCN(c3cccc(C)c3C)CC2)c(C)c1 (stereo unspecified) | -7.7 | 89.5* | 3.8 | -0.2 | -1.0 | 6.5
Cc1ccc(C)c(OCC(=O)O/N=C(\N)c2cccc([N+](=O)[O-])c2)c1 | 22.4 | 28.3 | 31.2 | -5.6 | -5.4 | nt
CC(=O)Nc1ccc(S(=O)(=O)N(C)CC(=O)Nc2nc3ccccc3[nH]2)cc1 | -6.6 | -15.5 | -5.4 | nt | nt | nt
CC(=O)n1cc(N(C(=O)CCl)c2ccc([N+](=O)[O-])cc2)c2ccccc21 | 36.3 | 63.9* | 31.6 | 3.3 | 7.9 | 48.6*
Cc1ccc2c(c1)C1C[N+](C)(CC(=O)Nc3ccccc3Cl)CCC1N2C(=O)c1ccccc1Cl (stereo unspecified) | -1.2 | 10.0 | 3.4 | -9.3 | nt | nt
COCCNC(=O)/C(C#N)=C/c1ccc(OCc2ccccc2)cc1 | 29.7 | 54.6* | 38.6 | -13.5 | 0.0 | 52.8*
Cc1cc(F)ccc1S(=O)(=O)Nc1ccc(C(=O)N2CCCCC2)cc1 | -8.3 | 9.3 | 3.0 | -18.3 | nt | nt
O=[N+]([O-])c1ccc(N=Nc2c(O)[nH]c3ccc(F)cc23)cc1 | 2.8 | 50.0* | 35.1 | -22.2 | 14.1 | 13.1
COc1ccc(S(=O)(=O)N2CCCCC2)cc1NC(=O)c1ccc(N2CCCC2=O)cc1 | 8.3 | 16.3 | 3.7 | 3.1 | nt | nt
CCc1ccc(OCC(=O)N2CCN(c3ccccn3)CC2)c(Br)c1 | 25.8 | 52.7* | 37.4 | -12.6 | -4.8 | 38.5
COc1ccc(S(=O)(=O)N2CCN(CC(=O)NCCc3cccs3)CC2)cc1 | 18.1 | 20.8 | 25.0 | -5.4 | nt | nt
Cc1cc(NC(=O)CN2CCc3ccccc3C2)nc2c1c(=O)oc1ccccc12 | 30.0 | 53.1* | 24.5 | -5.3 | -1.4 | 62.4*
COCC(C)n1c(C)cc(C(=O)COC(=O)c2cc(=O)[nH]c3ccccc23)c1C (stereo unspecified) | 14.7 | 13.1 | 3.8 | -7.2 | nt | nt
C#CCOCCOCCOCCNc1nc(N2CCN(C(=O)CCCCCCCCCCNC(=O)Cn3cc(CCCCCN)nn3)CC2)nc(N2CCN(C(=O)CCCCCCCCCCNC(=O)[C@H](CO)n3cc(CCCCCN)nn3)CC2)n1 | 10.6 | 52.8* | 34.2 | 11.3 | nt | 45.5*
CCOc1cc(C)nc(N2CCC(C(=O)NCC3CCCO3)CC2)n1 (stereo unspecified) | nt | nt | nt | -16.6 | nt | nt
Cc1ccc2oc(=O)c(-c3ccc(O)cc3)c(C)c2c1 | 13.0 | 52.1* | 22.6 | 0.8 | nt | 46.7*
O=P1(NC2CCCC2)OCC2(CO1)COP(=O)(NC1CCCC1)OC2 (stereo unspecified) | nt | nt | nt | 14.5 | nt | nt
Cc1ccc(-c2nnc(N3CCCCC3)c3ccccc23)cc1 | 35.8 | 53.9* | 38.4 | 11.6 | -1.4 | 53.1*
COc1ccc(-c2cc(-c3ccc(C)cc3)n[nH]2)c(O)c1 | 20.8 | 54.1* | 8.4 | 1.4 | 77.1* | -21.1
Cc1nc(Nc2cccc(O)c2)c2c3c(sc2n1)CCC3 | -3.9 | 23.7 | 15.7 | -14.1 | -13.7 | nt
Cc1ccc(NC(=S)N/N=C/c2c(Cl)cccc2Cl)c(C)c1 | 25.9 | 51.5* | 38.9 | 33.8 | 20.2 | 40.2*
SMILES | TIM10 inh | tim23-1 inh | tim10-1 inh | PfHsp90 yeast 2 | SKKanGAS inh | tim23-1 confirm
COc1ccc2c(c1)C(=O)N1[C@H]3c4cc(C)ccc4OC[C@@H]3[C@H](c3ccccc3)[C@]1(C)C(=O)N2 | -9.4 | -10.1 | 28.8 | -24.1 | nt | nt
CCN1C(=O)C(O)(CC(=O)/C=C/C=C/c2ccccc2)c2ccccc21 (stereo unspecified) | 22.9 | 28.3 | 34.5 | nt | -4.3 | nt
CCn1c(-c2ccccc2)csc1=Nc1ccc(O)cc1 | 35.1 | 58.3* | 39.9 | -9.5 | 12.7 | 38.9*
COc1ccc(C(=O)COC(=O)CCN2C(=O)C3CC=CCC3C2=O)c(OC)c1 (stereo unspecified) | 5.8 | 16.5 | 15.0 | nt | nt | nt
Cc1sc2ncnc(N3CCC(C(=O)Nc4nnc(CC(C)C)s4)CC3)c2c1C | -1.2 | -1.9 | 7.8 | nt | 10.8 | nt
Cc1cc(NC(=O)c2ccc(Cl)cc2)cc(C)c1OCC(=O)N1CCOCC1 | 17.1 | 22.2 | 18.0 | 14.2 | -1.2 | nt

Compound activity deposited in PubChem by several laboratories.
